Data as given in PubChem BioAssay (EPA / NIEHS).
Results filed as inconclusive are left out. The source made the active and inactive calls. How the source made its calls, unless noted: active means hit-call score of the fitted dose curve at least 0.9, where 1 is the maximum; inconclusive means response in the unintended direction; inactive means score below 0.9.

System: not listed separately
Test: ATG_M_06_TRANS: Attagene TRANS-FACTORIAL HepG2 Assay for M06 Transcription Factor (Internal Marker) (AID 2282983);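 further: reporter transcript level by RT-PCR then capillary electrophoresis fluorescence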
Conditions: HepG2 Attagene TRANS M06 internal marker reporter
In short: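 Multi-reporter-transfected HepG2, 24 h treatment; reporter transcripts quantified via RT-PCR, primer-extension labelling and CE. DMSO-normalized gain-of-signal fit.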

| Compound | outcome |
| --- | --- |
| CCOP(=O)(OCC)SCCSCC | inactive |
| C=C(C)[C@@H]1CC=C(C=O)CC1 | inactive |
| C=CC(=O)OCC(COC(=O)C=C)(COC(=O)C=C)COC(=O)C=C | inactive |
| CC(C)[C@H](C(=O)OC(C#N)c1cccc(Oc2ccccc2)c1)c1ccc(OC(F)F)cc1 (some centres not stated) | inactive |
| CN(N=O)C(N)=O | inactive |
| O=[N+]([O-])c1c2ccccc2cc2ccccc12 | inactive |
| CCCSP(=S)(OCC)Oc1ccc(Cl)cc1Cl (configuration not stated) | inactive |
| CCOC(=O)CCN(SN(C)C(=O)Oc1cccc2c1OC(C)(C)C2)C(C)C | inactive |
| C=CC(F)(C(F)(F)F)C(F)(F)C(F)(F)F (configuration not stated) | inactive |
| OCCCCO | inactive |
| CCOP(=S)(OCC)O/N=C(\C#N)c1ccccc1 | inactive |
| Nc1ccc(Br)cc1 | inactive |
| O=c1oc2ccccc2c(O)c1C(CC(O)c1ccc(-c2ccc(Br)cc2)cc1)c1ccccc1 (configuration not stated) | inactive |
| Cc1cc(Cl)ccc1N | inactive |
| CC(F)(F)CC(F)(F)F | inactive |
| O=C(O)C1(c2ccc3c(c2)OC[C@H](Cc2ccc(-c4ccccc4)cc2)[C@H]3O)CCCC1 | inactive |
| Clc1cccc(Cl)c1Cl | inactive |
| COc1ccc([N+](=O)[O-])cc1O | inactive |
| Cc1cc(C(C)(C)c2ccc(O)c(C)c2)ccc1O | inactive |
| OC[C@@H](O)[C@H]1O[C@@H]2O[C@H](C(Cl)(Cl)Cl)O[C@@H]2[C@H]1O | inactive |
| C=CCOC(F)(C(F)(F)F)C(F)(F)F | inactive |
| CC(=O)CN(CC(C)=O)N=O | inactive |
| C=CCc1ccccc1O | inactive |
| CCC(C)(C#N)N=NC(C)(C#N)CC (configuration not stated) | inactive |
| Cc1ccc(CCl)cc1 | inactive |
| CS(=O)(=O)c1ccc(C(=O)C2C(=O)CCCC2=O)c(Cl)c1COCC(F)(F)F | inactive |

System: not listed separately
Test: ATG_M_32_TRANS: Attagene TRANS-FACTORIAL HepG2 Assay for M32 Transcription Factor (Internal Marker) (AID 2282984);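 further: transcript level of a background control reporter unit measured by RT-PCR and capillary electrophoresis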
Conditions: HepG2 Attagene TRANS M32 internal marker reporter
In short: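 Internal background reporter in transfected HepG2: after 24 h chemical exposure, RNA reverse-transcribed, reporter cDNA amplified, fluorescently labelled and HpaI-cut, then sized by capillary electrophoresis. Gain of signal fitted against DMSO control.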

| Compound | outcome |
| --- | --- |
| CCN(N=O)C(N)=O | inactive |
| CCOP(=O)(OCC)SCCSCC | inactive |
| CCOc1cc(C=O)ccc1O | inactive |
| CCCCCCCCBr | inactive |
| N#Cc1ccncc1 | inactive |
| CN(C)c1ccc(N=O)cc1 | inactive |
| CC(C)[C@H](C(=O)OC(C#N)c1cccc(Oc2ccccc2)c1)c1ccc(OC(F)F)cc1 (some centres not stated) | inactive |
| CN(N=O)C(N)=O | inactive |
| O=[N+]([O-])c1c2ccccc2cc2ccccc12 | inactive |
| CCCSP(=S)(OCC)Oc1ccc(Cl)cc1Cl (configuration not stated) | inactive |
| CCOC(=O)CCN(SN(C)C(=O)Oc1cccc2c1OC(C)(C)C2)C(C)C | inactive |
| CNC(=O)N(C)c1nc2ccccc2s1 | inactive |
| Nc1ccc(Br)cc1 | inactive |
| O=c1oc2ccccc2c(O)c1C(CC(O)c1ccc(-c2ccc(Br)cc2)cc1)c1ccccc1 (configuration not stated) | inactive |
| Cc1cc(Cl)ccc1N | inactive |
| O=C(Cl)OCCOCCOC(=O)Cl | inactive |
| CC(F)(F)CC(F)(F)F | inactive |
| COc1ccc([N+](=O)[O-])cc1O | inactive |
| Cc1cc(C(C)(C)c2ccc(O)c(C)c2)ccc1O | inactive |
| OC[C@@H](O)[C@H]1O[C@@H]2O[C@H](C(Cl)(Cl)Cl)O[C@@H]2[C@H]1O | inactive |
| CC(=O)CN(CC(C)=O)N=O | inactive |
| O=[N+]([O-])c1cc([As](=O)(O)O)ccc1O | inactive |
| CCOC(=O)C(SP(=S)(OC)OC)c1ccccc1 (configuration not stated) | inactive |
| Cc1ccc(CCl)cc1 | inactive |
| CS(=O)(=O)c1ccc(C(=O)C2C(=O)CCCC2=O)c(Cl)c1COCC(F)(F)F | inactive |

Target: Nuclear receptor subfamily 4 group A member 2 (Homo sapiens) (UniProt P43354)
Sequence (P43354 whole entry, looked up): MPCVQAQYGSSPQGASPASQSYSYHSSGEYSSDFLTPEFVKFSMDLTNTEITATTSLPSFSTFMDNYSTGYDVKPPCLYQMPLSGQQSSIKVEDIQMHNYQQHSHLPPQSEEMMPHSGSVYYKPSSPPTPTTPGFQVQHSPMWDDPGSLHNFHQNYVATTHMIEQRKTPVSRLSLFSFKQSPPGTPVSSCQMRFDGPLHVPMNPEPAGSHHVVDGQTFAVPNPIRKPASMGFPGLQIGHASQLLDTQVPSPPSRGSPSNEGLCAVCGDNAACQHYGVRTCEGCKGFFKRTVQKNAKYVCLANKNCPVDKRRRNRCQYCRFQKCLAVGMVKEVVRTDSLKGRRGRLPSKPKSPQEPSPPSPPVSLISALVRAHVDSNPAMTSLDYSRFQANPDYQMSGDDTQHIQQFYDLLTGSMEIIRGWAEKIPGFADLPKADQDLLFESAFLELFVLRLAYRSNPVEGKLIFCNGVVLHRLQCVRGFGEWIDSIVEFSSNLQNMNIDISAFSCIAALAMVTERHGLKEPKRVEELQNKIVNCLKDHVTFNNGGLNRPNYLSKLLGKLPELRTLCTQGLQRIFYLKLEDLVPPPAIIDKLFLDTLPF
Test: ATG_NURR1_TRANS: Attagene TRANS-FACTORIAL HepG2 Assay for human Nuclear Receptor Related Protein 1 (NURR1) (AID 2282985)
Conditions: HepG2 Attagene TRANS reporter, mRNA readout
In short: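 Reporter transcript induction, measured by RT-PCR with fluorescent labelling, HpaI digestion and capillary electrophoresis, after 24 hr dosing of human HepG2 cells transiently expressing an exogenous NR-Gal4 fusion with GAL4-UAS-driven reporters; DMSO as baseline.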

| Compound | outcome | AC50 |
| --- | --- | --- |
| CCOP(=O)(OCC)SCCSCC | inactive | – |
| C=C(C)[C@@H]1CC=C(C=O)CC1 | inactive | – |
| CCCCCCCCBr | inactive | – |
| CC(C)[C@H](C(=O)OC(C#N)c1cccc(Oc2ccccc2)c1)c1ccc(OC(F)F)cc1 (some centres not stated) | inactive | – |
| CN(N=O)C(N)=O | inactive | – |
| CCCSP(=S)(OCC)Oc1ccc(Cl)cc1Cl (configuration not stated) | inactive | – |
| OCCCCO | inactive | – |
| CNC(=O)N(C)c1nc2ccccc2s1 | inactive | – |
| Nc1ccc(Br)cc1 | inactive | – |
| Cc1cc(C(C)(C)c2ccc(O)c(C)c2)ccc1O | – | 69.3 µM (active) |
| CCOC(=O)C(SP(=S)(OC)OC)c1ccccc1 (configuration not stated) | inactive | – |
| CCC(C)(C#N)N=NC(C)(C#N)CC (configuration not stated) | inactive | – |

Target: Transcriptional activator Myb (Homo sapiens) (UniProt P10242)
Sequence (P10242 whole entry, looked up): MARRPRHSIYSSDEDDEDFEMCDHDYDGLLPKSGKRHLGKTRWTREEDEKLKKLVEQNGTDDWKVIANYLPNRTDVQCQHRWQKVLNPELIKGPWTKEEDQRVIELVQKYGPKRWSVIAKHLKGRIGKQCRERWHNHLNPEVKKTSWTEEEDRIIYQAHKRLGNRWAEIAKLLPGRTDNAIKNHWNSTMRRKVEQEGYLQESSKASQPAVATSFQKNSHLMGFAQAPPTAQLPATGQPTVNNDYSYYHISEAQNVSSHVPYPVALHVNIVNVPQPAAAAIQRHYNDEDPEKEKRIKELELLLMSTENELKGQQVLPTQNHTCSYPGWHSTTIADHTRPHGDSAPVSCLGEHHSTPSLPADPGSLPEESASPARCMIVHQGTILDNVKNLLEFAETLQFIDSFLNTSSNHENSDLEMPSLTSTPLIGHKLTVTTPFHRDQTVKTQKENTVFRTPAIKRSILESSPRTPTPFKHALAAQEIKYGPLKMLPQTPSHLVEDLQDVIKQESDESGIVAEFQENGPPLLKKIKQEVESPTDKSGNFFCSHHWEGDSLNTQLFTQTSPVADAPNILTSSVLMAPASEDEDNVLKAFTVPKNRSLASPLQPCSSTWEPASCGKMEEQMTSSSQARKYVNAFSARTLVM
Test: ATG_Myb_CIS: Attagene CIS-FACTORIAL HepG2 Assay for human Myeloblastosis (Myb) Proto-Oncogene Transcription Factor (AID 2282986; active means hit-call score of the fitted dose curve at least 0.9, where 1 is the maximum; inactive means score below 0.9)
Conditions: HepG2 Attagene CIS-FACTORIAL Myb reporter transcription; actives raise or lower the signal
In short: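 Steps: transfect HepG2 with cis-regulated reporter units; dose with chemical for 24 h; isolate RNA, reverse-transcribe, PCR-amplify and FAM-label reporter sequences; digest with HpaI; resolve by capillary electrophoresis. Activity fitted in both directions relative to DMSO.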

| Compound | outcome | AC50 |
| --- | --- | --- |
| CCN(N=O)C(N)=O | inactive | – |
| Brc1ccc(Br)cc1 | inactive | – |
| C=C(C)[C@@H]1CC=C(C=O)CC1 | inactive | – |
| CCOc1cc(C=O)ccc1O | inactive | – |
| N#Cc1ccncc1 | inactive | – |
| Clc1cccc(Cl)c1 | inactive | – |
| CN(C)c1ccc(N=O)cc1 | inactive | – |
| C=CC(=O)OCC(COC(=O)C=C)(COC(=O)C=C)COC(=O)C=C | – | 24.5 µM (active) |
| CC(C)[C@H](C(=O)OC(C#N)c1cccc(Oc2ccccc2)c1)c1ccc(OC(F)F)cc1 (some centres not stated) | inactive | – |
| CN(N=O)C(N)=O | inactive | – |
| O=[N+]([O-])c1c2ccccc2cc2ccccc12 | inactive | – |
| CCCSP(=S)(OCC)Oc1ccc(Cl)cc1Cl (configuration not stated) | inactive | – |
| CCOC(=O)CCN(SN(C)C(=O)Oc1cccc2c1OC(C)(C)C2)C(C)C | inactive | – |
| C=CC(F)(C(F)(F)F)C(F)(F)C(F)(F)F (configuration not stated) | inactive | – |
| OCCCCO | inactive | – |
| CNC(=O)N(C)c1nc2ccccc2s1 | inactive | – |
| CCOP(=S)(OCC)O/N=C(\C#N)c1ccccc1 | inactive | – |
| Cc1cc(Cl)ccc1N | inactive | – |
| O=C(Cl)OCCOCCOC(=O)Cl | inactive | – |
| CC(F)(F)CC(F)(F)F | inactive | – |
| O=C(O)C1(c2ccc3c(c2)OC[C@H](Cc2ccc(-c4ccccc4)cc2)[C@H]3O)CCCC1 | inactive | – |
| COc1ccc([N+](=O)[O-])cc1O | inactive | – |
| Cc1cc(C(C)(C)c2ccc(O)c(C)c2)ccc1O | – | 89.7 µM (active) |
| OC[C@@H](O)[C@H]1O[C@@H]2O[C@H](C(Cl)(Cl)Cl)O[C@@H]2[C@H]1O | inactive | – |
| C=CCc1ccccc1O | inactive | – |
| O=[N+]([O-])c1cc([As](=O)(O)O)ccc1O | inactive | – |
| CCOC(=O)C(SP(=S)(OC)OC)c1ccccc1 (configuration not stated) | inactive | – |
| CCC(C)(C#N)N=NC(C)(C#N)CC (configuration not stated) | inactive | – |
| CS(=O)(=O)c1ccc(C(=O)C2C(=O)CCCC2=O)c(Cl)c1COCC(F)(F)F | inactive | – |
